system: Vero E6 infected with SARS-CoV-2; experiment: morphology score (similarity to uninfected cells); higher = more like uninfected cells; conditions: 24 h

Row | SMILES | morphology score
1 | Cc1c(N2C(=O)[C@@H]3[C@H](O)CCN3C2=O)ccc(C#N)c1Cl (10 µM) | 0.189
2 | CC(C)(Oc1ccc(Cl)cc1)C(=O)O [clofibric-acid] (10 µM) | -0.0106
3 | Nc1ccn([C@H]2CO[C@@H](CO)S2)c(=O)n1 [apricitabine] (10 µM) | 0.071

system: Vero E6 infected with SARS-CoV-2; experiment: SARS-CoV-2 infection rate relative to infected DMSO; higher = more infection, active = 60 or less; conditions: 24 h

Row | SMILES | SARS-CoV-2 infection rate
4 | c1cnc2c([O][Ga]([O]c3cccc4cccnc34)[O]c3cccc4cccnc34)cccc2c1 [gallium-triquinolin-8-olate] (10 µM) | 16.5% (active)
5 | O=C(NCCCCCCNC(=O)ON=C1CCCCC1)ON=C1CCCCC1 (10 µM) | 104% (inactive)
6 | Cc1ccc([N+](=O)[O-])cc1S(=O)(=O)N(C)C (10 µM) | 97% (inactive)
7 | N#Cc1c(N(CC(=O)O)CC(=O)O)sc(C(=O)O)c1CC(=O)O [Strontium Ranelate] (10 µM) | 107% (inactive)
8 | Fc1ccc(-c2nc3n(c2-c2ccncc2)CCS3)cc1 (10 µM) | 94% (inactive)
9 | Cc1ccc(C(=O)c2ccc(CC(=O)O)n2C)cc1 [tolmetin] (10 µM) | 106% (inactive)
10 | C[C@@H]1CCCN1CCc1cc2cc(-c3ccc(C#N)cc3)ccc2o1 (10 µM) | 80.5% (inactive)
11 | CCOc1ccccc1C(=O)O [2-ethoxybenzoic-acid] (10 µM) | 115% (inactive)
12 | CC(NC(=O)c1ccccc1/N=C/c1c(O)ccc2ccccc12)c1ccccc1 (configuration not stated) [sirtinol] (10 µM) | 99% (inactive)
13 | CC(C)(C)c1cc(C=C(C#N)C#N)cc(Br)c1O (10 µM) | 108% (inactive)
14 | CCC(=N\O)/C(C)=C/c1ccc(F)cc1 (10 µM) | 110% (inactive)
15 | CN1CCN(c2nc(C3=C(c4c[nH]c5ccccc45)C(=O)NC3=O)c3ccccc3n2)CC1 [sotrastaurin] (10 µM) | 119% (inactive)
16 | CC(C)c1ccc(C(=O)N=C(N)N)cc1S(C)(=O)=O [cariporide] (10 µM) | 101% (inactive)
17 | CC1=C(/C=C/C(C)=C/C=C/C(C)=C/C(=O)Nc2ccc(O)cc2)C(C)(C)CCC1 [fenretinide] (10 µM) | 116% (inactive)
18 | CCN(CC)C(C)C(=O)c1ccccc1 (configuration not stated) [amfepramone] (10 µM) | 116% (inactive)
19 | N=C(N)NS(=O)(=O)c1ccc(N)cc1 [sulfaguanidine] (10 µM) | 108% (inactive)
20 | CN1CC[C@H](c2c(O)cc(O)c3c(=O)cc(-c4ccccc4Cl)oc23)[C@H](O)C1 [alvocidib] (10 µM) | 108% (inactive)
21 | CC[C@H](CO)Nc1nc(NCc2ccccc2)c2ncn(C(C)C)c2n1 [roscovitine] (10 µM) | 96% (inactive)
22 | COc1ccc(C(Cl)=C(c2ccc(OC)cc2)c2ccc(OC)cc2)cc1 [chlorotrianisene] (10 µM) | 95.5% (inactive)
23 | O=C(CCCCCCC(=O)Nc1cccnc1)NO [pyroxamide] (0.833333 µM) | 104% (inactive)

Row | SMILES | SARS-CoV-2 infection rate
24 | CC(CC(C(N)=O)(c1ccccc1)c1ccccc1)N(C)C (configuration not stated) [aminopentamide] (10 µM) | 104% (inactive)
25 | CC(C)(O)C(Cl)(Cl)Cl [chlorobutanol] (10 µM) | 106% (inactive)
26 | O=C(O)c1ccc2c(c1)C(=O)N(c1cccc(Oc3ccc([N+](=O)[O-])cc3)c1)C2=O (10 µM) | 99.5% (inactive)
27 | NNc1nncc2ccccc12 [hydralazine] (10 µM) | 104% (inactive)
28 | CCn1c(-c2nonc2N)nc2cnc(Oc3cccc(NC(=O)c4ccc(OCCN5CCOCC5)cc4)c3)cc21 (10 µM) | 97% (inactive)
29 | Cc1ccccc1-c1cc(N2CCN(C)CC2)ncc1N(C)C(=O)C(C)(C)c1cc(C(F)(F)F)cc(C(F)(F)F)c1 [netupitant] (10 µM) | 94% (inactive)
30 | Cc1cc(I)ccc1Nc1c(C(=O)NOCC2CC2)cc(F)c(F)c1F (10 µM) | 113% (inactive)
31 | CCC(=O)N[C@@H]1Cc2ccccc2[C@H](c2ccccc2)C1 (10 µM) | 110% (inactive)
32 | O=C(Nc1ccccc1C(=O)Nc1ccc(CCO)cc1)c1ccc([N+](=O)[O-])cc1 (10 µM) | 112% (inactive)
33 | N#CC(=C(/N)Sc1ccccc1N)/C(C#N)=C(/N)Sc1ccccc1N (10 µM) | 113% (inactive)
34 | CC1(C)N=C(N)N=C(N)N1OCCCOc1cc(Cl)c(Cl)cc1Cl (10 µM) | 89.5% (inactive)
35 | Cc1ccc(-c2cc(C(F)(F)F)nn2-c2ccc(S(N)(=O)=O)cc2)cc1 [celecoxib] (10 µM) | 102% (inactive)
36 | COc1ccc2c(c1)[C@]13CCCC[C@@H]1[C@H](C2)N(C)CC3 [dextromethorphan] (10 µM) | 112% (inactive)
37 | CC(C)C[C@H](NC(=O)CNC(=O)c1cc(Cl)ccc1Cl)B1OC(=O)C(CC(=O)O)(CC(=O)O)O1 (0.833333 µM) | 108% (inactive)
38 | O=C(O)[C@H]1CN(C/C=C/P(=O)(O)O)CCN1 [midafotel] (10 µM) | 89% (inactive)
39 | CO[C@H]1C[C@@H]2CC[C@@H](C)[C@@](O)(O2)C(=O)C(=O)N2CCCC[C@H]2C(=O)O[C@H]([C@H](C)C[C@@H]2CC[C@H](n3cnnn3)[C@H](OC)C2)CC(=O)[C@H](C)/C=C(\C)[C@@H](O)[C@@H](OC)C(=O)[C@H](C)C[C@H](C)/C=C/C=C/C=C/1C [zotarolimus] (0.833333 µM) | 119% (inactive)
40 | Cc1c(N2C(=O)[C@@H]3[C@H](O)CCN3C2=O)ccc(C#N)c1Cl (10 µM) | 91.5% (inactive)
41 | CC(C)(Oc1ccc(Cl)cc1)C(=O)O [clofibric-acid] (10 µM) | 98.5% (inactive)
42 | Nc1ccn([C@H]2CO[C@@H](CO)S2)c(=O)n1 [apricitabine] (10 µM) | 108% (inactive)
